Among the data in PubChem BioAssay (NCI) are growth values, retold here.

This is part of a sample that, as a whole, favours compounds with a hit. Of some 83,000 tested, about 20% had one in any assay.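 48-hour exposure, single concentration, 96-well plates; percent growth endpoint where 0 means no net growth. Active: below 10.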 Unmarked numbers belong to inactive results. Calls of active or inactive are those of the source.

Some test systems named below: HCT-15 colon; SNB-75 CNS; SNB-19 CNS; U251 CNS; PC-3 prostate; SK-MEL-5 melanoma; UACC-62 melanoma; LOX IMVI melanoma; SK-MEL-28 melanoma; SK-MEL-2 melanoma; EKVX NSCLC; SN12C renal; UO-31 renal; TK-10 renal; ACHN renal; CAKI-1 renal; CCRF-CEM leukemia; MOLT-4 leukemia; A498 renal; HT29 colon.
Common to all, as to test: NCI-60 one-dose screen, 48 h (100 = growth as untreated, 0 = no growth, -100 = all killed)
What all share (details): 10 µM unless noted

On to `COc1ccc2c(c1)CC/C(=C\c1ccc(OCC(=O)Nc3nc4ccccc4s3)cc1)C2=O`, for which the growth is 102% with HCT-15 colon; 95.2% in the assay with SNB-75 CNS; 100% in the assay on SNB-19 CNS; 81.4% in the assay on U251 CNS; 74.1% in the assay on PC-3 prostate; 91.6% in the assay on SK-MEL-5 melanoma. Moreover, the growth with UACC-62 melanoma was 86%; with LOX IMVI melanoma, -88.6% (active); in the assay with SK-MEL-28 melanoma, 112%; in the assay with SK-MEL-2 melanoma it was 63%; with EKVX NSCLC, 95.9%; in the assay with SN12C renal it was 88.3%. Also, the growth is 22.2% in the assay on UO-31 renal; 112% in the assay with TK-10 renal; 97.2% with ACHN renal; 79.3% in the assay on CAKI-1 renal; -37% (active) in the assay with CCRF-CEM leukemia; 71.2% in the assay on MOLT-4 leukemia.
As to `O=Cc1ccccc1C(=O)O`, the growth is 103% with HCT-15 colon; 99.4% in the assay with SNB-75 CNS; 107% with SNB-19 CNS; 96.9% with U251 CNS; 96.1% with PC-3 prostate; 101% in the assay on SK-MEL-5 melanoma. The growth was 100% in the assay with UACC-62 melanoma; 101% in the assay with LOX IMVI melanoma; 106% with SK-MEL-28 melanoma; 109% in the assay on SK-MEL-2 melanoma; 94% in the assay with EKVX NSCLC; 104% in the assay with SN12C renal. Besides, the growth was 90% with UO-31 renal; 93.2% in the assay on TK-10 renal; 103% in the assay with ACHN renal; 96% in the assay with CAKI-1 renal; 109% in the assay on A498 renal; 104% with CCRF-CEM leukemia. The growth in the assay on MOLT-4 leukemia was 98.6%.
For the compound `NC(=O)NC1(C(=O)O)CCCC1`, the growth in the assay with HCT-15 colon was 99.9%; with SNB-75 CNS it was 100%; with SNB-19 CNS, 113%; in the assay with U251 CNS, 99.9%; in the assay with PC-3 prostate, 100%; with SK-MEL-5 melanoma it was 111%. Also, the growth in the assay on UACC-62 melanoma was 115%; with LOX IMVI melanoma, 103%; in the assay on SK-MEL-28 melanoma, 122%; in the assay on SK-MEL-2 melanoma it was 108%; in the assay with EKVX NSCLC, 115%; in the assay on SN12C renal, 105%. Further, the growth is 101% with UO-31 renal; 108% with TK-10 renal; 105% in the assay on ACHN renal; 99.9% with CAKI-1 renal; 98.6% with CCRF-CEM leukemia; 98.2% in the assay with MOLT-4 leukemia.
Turning to `COc1cccc(N2CCN(c3cccc(C)n3)CC2)c1`, the growth in the assay on HCT-15 colon was 105%; in the assay with SNB-75 CNS, 133%; in the assay on SNB-19 CNS it was 113%; in the assay on U251 CNS, 97.7%; in the assay with PC-3 prostate, 99.6%; in the assay with SK-MEL-5 melanoma, 92.4%. For the same compound, the growth in the assay with UACC-62 melanoma is 95.1%; with LOX IMVI melanoma, 103%; with SK-MEL-28 melanoma it was 111%; in the assay with SK-MEL-2 melanoma, 94%; with EKVX NSCLC, 106%; in the assay with SN12C renal, 105%. In addition, the growth with TK-10 renal was 123%; in the assay on ACHN renal it was 108%; with CAKI-1 renal, 82.4%; with A498 renal it was 93.9%; with MOLT-4 leukemia it was 101%.
As to `Nc1ccc2c(c1)Cc1cc(Cl)c(Cl)cc1-2`, the growth in the assay with HCT-15 colon was 51.5%; with SNB-75 CNS, 84%; with SNB-19 CNS, 46.2%; in the assay on U251 CNS it was 34.6%; with PC-3 prostate, 68.5%; in the assay on SK-MEL-5 melanoma, 43.4%. For the same compound, the growth with UACC-62 melanoma was 63.4%; with LOX IMVI melanoma it was 76.1%; with SK-MEL-28 melanoma, 78.6%; in the assay with SK-MEL-2 melanoma it was 47.5%; with EKVX NSCLC, 48%; in the assay with SN12C renal, 57.2%. Moreover, the growth in the assay on UO-31 renal is 63.6%; with TK-10 renal it was 101%; in the assay with ACHN renal, 66.8%; in the assay on CAKI-1 renal it was 65.4%; in the assay with A498 renal, 60.1%; with CCRF-CEM leukemia, 32.2%. For the same compound, the growth in the assay with MOLT-4 leukemia was 70.2%.
With `COc1ccc(NS(=O)(=O)N2CCCCC2)cc1`, the growth in the assay with HCT-15 colon was 115%; in the assay with SNB-75 CNS, 115%; in the assay on SNB-19 CNS, 96.4%; in the assay on U251 CNS, 111%; in the assay with PC-3 prostate it was 91.8%; with SK-MEL-5 melanoma it was 97.1%. For the same compound, the growth was 82.5% in the assay on UACC-62 melanoma; 100% with LOX IMVI melanoma; 123% with SK-MEL-28 melanoma; 99.1% in the assay on SK-MEL-2 melanoma; 115% with EKVX NSCLC; 93% in the assay on SN12C renal. The growth is 76.4% with UO-31 renal; 102% with TK-10 renal; 104% in the assay with ACHN renal; 103% in the assay on CAKI-1 renal; 80% with A498 renal; 89.6% in the assay with CCRF-CEM leukemia. Moreover, the growth in the assay with MOLT-4 leukemia is 99.8%.
On to `COc1ccc(CC(=O)Nc2nn3c(-c4cc(C(F)(F)F)cc(C(F)(F)F)c4)nnc3s2)cc1`, for which the growth in the assay on HCT-15 colon was 62.4%; in the assay on HT29 colon it was 83.7%; in the assay with SNB-19 CNS, 70.1%; in the assay on U251 CNS, 70.4%; in the assay on PC-3 prostate, 84.8%; in the assay with SK-MEL-5 melanoma, 2.85% (active). Also, the growth in the assay on UACC-62 melanoma was 28.6%; in the assay with LOX IMVI melanoma it was 52.3%; in the assay on SK-MEL-28 melanoma, 84.5%; with EKVX NSCLC, 67.4%; in the assay on SN12C renal, 64.7%; in the assay on UO-31 renal, 74%. For the same compound, the growth in the assay on ACHN renal is 81.9%; in the assay with CAKI-1 renal, 46.2%; in the assay on A498 renal, 79.9%; with CCRF-CEM leukemia, 49.9%; in the assay with MOLT-4 leukemia, 65.7%.
In the case of `COc1ccccc1-n1c(-c2ccc(O)cc2C)cn2c3c(=O)[nH]c(=O)n(C)c3nc12`, the growth in the assay with HCT-15 colon is 98.4%; in the assay on SNB-75 CNS it was 7.76% (active); in the assay on SNB-19 CNS it was 117%; in the assay with U251 CNS it was 97.6%; in the assay with PC-3 prostate, 77.1%; in the assay with SK-MEL-5 melanoma it was 81.5%. In addition, the growth is 76.6% in the assay with UACC-62 melanoma; 72.6% in the assay on LOX IMVI melanoma; 104% with SK-MEL-28 melanoma; 98.7% with EKVX NSCLC; 75% in the assay with SN12C renal; 74.2% in the assay on UO-31 renal. The growth was 74% with ACHN renal; 79.4% in the assay with CAKI-1 renal; 80.2% with A498 renal; 106% in the assay with CCRF-CEM leukemia; 81.4% with MOLT-4 leukemia.
With `Nc1nc(Nc2ccccc2SSc2ccccc2Nc2nc(N)nc(-c3ccc(I)cc3)n2)nc(-c2ccc(I)cc2)n1`, the growth in the assay on HCT-15 colon was 36.4%; in the assay with HT29 colon it was 97.8%; in the assay on SNB-19 CNS, 37.4%; in the assay with PC-3 prostate it was 19.1%; in the assay on SK-MEL-5 melanoma, 81.4%; in the assay with UACC-62 melanoma, 81.6%. Moreover, the growth in the assay on LOX IMVI melanoma is -0.613% (active); in the assay on SK-MEL-28 melanoma, 94.7%; in the assay on SK-MEL-2 melanoma, 103%; in the assay on EKVX NSCLC, 52.2%; with SN12C renal it was 23.4%; with UO-31 renal, -92.2% (active). The growth with TK-10 renal was 104%; with ACHN renal it was 19.2%; in the assay on CAKI-1 renal, 59.7%; with CCRF-CEM leukemia, 50.3%; with MOLT-4 leukemia it was 71.7%.
